# From the supplement of paper PMC10338343
# ± gives the standard deviation.
# Test system: MILI (PIWIL2) piRISC loaded with L1MC piRNA (26 nt)
# Assay: pre-steady-state target cleavage rate (min^-1); guide: L1MC piRNA 5'p-UAACUAAAUACUAUGCAAGCUGUAGG; MIWI and MILI are mouse PIWI proteins and EfPiwi is from a freshwater sponge; tags in brackets are library labels; higher = faster piRNA-guided slicing of the target
# Details: auxiliary factor: 500 nM mouse GTSF1
# Method in brief: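 Reactions were run for 0–8 or 0–960 min at 33 °C in HEPES–potassium acetate buffer, combining 1 nM active affinity-purified piRISC with one synthetic guide, […] transcribed, DNA-blocked target RNA library and, in some cases, 500 nM GTSF1 partner protein. Sequencing of uncleaved targets followed, with normalisation to depth and to weakly complementary targets. Three trials were pooled, k3 was capped at 0.0001 min^-1, and the pre-steady-state cleavage rate was taken from a burst-and-steady-state fit.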
# 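Note: 1 nM active piRISC with 0.1 nM target library at 33 °C single turnover.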
row,Sequence,pre-steady-state target cleavage rate
1,UCCUGGUACAGGUUGCAUAGUAUUUAGUUA,0.217 ± 0.022
2,UCCUGGAACUGCUUGCAUAGUAAUUAGUUA,0.159 ± 0.012
3,UCCUGGUACAGCUUGCAAACUAUUUAGUUA,0.0345 ± 0.007
4,UCCUGGAUGAGCAUGCAAAGUAUUUAGUUA,0.056 ± 0.011
5,UCCUGGAUGUCGCUGCAUAGUAUUUAGUUA,0.0516 ± 0.0095
6,UCCUGGAACAGGUUGCAUAGUAUUUAGUAA,0.232 ± 0.02
7,UCCUGGUAGAGCUUGCAUAGUAUUAAGUUA,0.207 ± 0.034
8,UCCUGGAUGAGCUUGCAUAGUAUUUAGAUA,0.135 ± 0.031
9,UCCUGCAACAGGUUGCAUAGUAUUUAGUUA,0.248 ± 0.022
10,UCCUGGAAUAGCUUGCAUAGUAUUUAGUUA,0.221 ± 0.015
11,UCCUGGUACACCUUGCAUAGUAAUUAGUUA,0.491 ± 0.14
12,UCCUCCUACUGCUAGCAUAGUAUUUAGUUA,0.232 ± 0.015
13,UCCUGGAUCAGCUUGGAAAGUAUUUAGUUA,0.0767 ± 0.01
14,UCCUGGUUCAGCUUGCAUAGUAUUUUGUUA,0.16 ± 0.03
15,UCCUGGAUGACCAUGCAUAGUAUUUAGUUA,0.0729 ± 0.022
16,UCCUGGUACAGCUUGCAUAGUAUAUAGUUA,0.274 ± 0.041

# Same assay, conditions: auxiliary factor: none (no GTSF1)
row,Sequence,pre-steady-state target cleavage rate
1,UCCUCCUUCAGCUUGCAUAGUAUUUAGUUA,0.0116 ± 0.0026
2,UCCUGGAUGUGGUUGCAUAGUAAUUAGUUA,0.00751 ± 0.0032
3,UCCUGGAUCAGCUUGCAUAGUAUUUAGAUA,0.00393 ± 0.0016
4,UCCUGGAUGUGGUUGCAUAGUAUUUAGUUA,0.0112 ± 0.0031
5,UCCUGCUACUGCUUGCAUAGUAAUUAGUUA,0.00358 ± 0.0023
6,UCCUGGAUGAGCUUGCAUAGUAUUAAGUUA,0.00479 ± 0.0019
7,UCCUGGUACAGCUUGCAGAGUAUUUAGUUA,0.00836 ± 0.0028
8,UCCUGGAUGAGCUUGCAAAGUAUUUAGUUA,0.00483 ± 0.0028
9,UCCUGGAACAGCUUCCAUUGUAUUUAGUUA,0.00471 ± 0.0022
10,UCCUGCUACAGCAUGCAUAGUAUUUAGUUA,0.00853 ± 0.003
11,UCCUCCUACUGCUUGCAUAGUAUAUAGUUA,0.00372 ± 0.0022
12,UCCUGGUACAAGCUUGCAUAGUAUUUAGUUA,0.0121 ± 0.0042
13,UCCUGGUACAGCUAUGCAUAGUAUUUAGUUA,0.0112 ± 0.0038
14,UCCUGGAUGUCUUUGCAUAGUAUUUAGUUA,0.0125 ± 0.0027
15,UCCUGGUACAGCUAGCAUAGUAUUUUGUUA,0.00427 ± 0.0033
16,UCCUCCUACUGCUUGCAUAGAAUUUAGUUA,0.00232 ± 0.002
17,UCCUGGUAGAGCUAGCAUAGUAUUUAGUUA,0.00986 ± 0.0028
18,UCCUGGUACAGCUUGUAUAGUAUUUAGUUA,0.0121 ± 0.0031
19,UCCUGCAACAGCUUGCAUAGUAAUUAGUUA,0.00709 ± 0.0027
20,UCCUGGAUGAGCUUCGCAUAGUAUUUAGUUA,0.00539 ± 0.0022

row,Sequence,pre-steady-state target cleavage rate
1,UCCUGGAUCAGCUUCAUAGUAUUUAGUUA,0.00548 ± 0.0028
2,UCCUGGAACAGAUUGCAUAGUAUUUAGUUA,0.0113 ± 0.0023
3,UCCUGGUACAGCUUGCAUUGUAUUUAGUUA,0.0101 ± 0.0041
4,UCCUGGAUGUGCUUGCAUAGUAUUUGGUUA,0.01 ± 0.0034
5,UCCUGGUACAGGUUGCAUAGUAUUUAGUUA,0.0148 ± 0.004
6,UCCUGGAACUGCUUGCAUAGUAAUUAGUUA,0.00625 ± 0.0021
7,UCCUGGUACAGCUUGCAAACUAUUUAGUUA,0.00378 ± 0.0028
8,UCCUGGAUGAGCAUGCAAAGUAUUUAGUUA,0.00571 ± 0.002
9,UCCUGGAUGUCGCUGCAUAGUAUUUAGUUA,0.00769 ± 0.0026
10,UCCUGGAACAGGUUGCAUAGUAUUUAGUAA,0.00824 ± 0.0023
11,UCCUGGUAGAGCUUGCAUAGUAUUAAGUUA,0.00672 ± 0.0026
12,UCCUGGAUGAGCUUGCAUAGUAUUUAGAUA,0.00291 ± 0.0024
13,UCCUGCAACAGGUUGCAUAGUAUUUAGUUA,0.00771 ± 0.0033
14,UCCUGGAAUAGCUUGCAUAGUAUUUAGUUA,0.0149 ± 0.0032
15,UCCUGGUACACCUUGCAUAGUAAUUAGUUA,0.00374 ± 0.0032
16,UCCUCCUACUGCUAGCAUAGUAUUUAGUUA,0.006 ± 0.0021
17,UCCUGGAUCAGCUUGGAAAGUAUUUAGUUA,0.00552 ± 0.0021
18,UCCUGGUUCAGCUUGCAUAGUAUUUUGUUA,0.00444 ± 0.0036
19,UCCUGGAUGACCAUGCAUAGUAUUUAGUUA,0.00375 ± 0.0034
20,UCCUGGUACAGCUUGCAUAGUAUAUAGUUA,0.00795 ± 0.0034
